Screening data deposited in PubChem by National Center for Advancing Translational Sciences (NCATS).
SARS PLpro yeast = blocks SARS-CoV papain-like protease in a yeast assay; S. cerevisiae expressing SARS-CoV PLpro, growth rescue; Potency, µM (doses to about 32.9 µM), usual class: activators; actives 0.19% (n = 330,000); further: nearly all actives have a fitted effect of over 55% in size
NS1 inh = blocks influenza NS1 protein function; Potency, µM (series often up to 46.1 µM); actives 0.4% (n = 270,000); AID 2326; further: actives are rising curves; nearly all actives have a fitted effect of over 50% in size
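S. cerevisiae expressing influenza A NS1, grown in glucose, washed, then diluted 1:100 into pH 6.0 -URA galactose medium with 23 nl compound. Growth recovery read as OD600; NS1-free strain serves as control.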
Pf growth 96h = inhibits malaria parasite growth, 96 h | P. falciparum luciferase reporter growth, 96 h | AID 504834 | Potency, µM (doses to about 28.7 µM), hits mostly inhibitors | actives 6.9% (n = 320,000); active means well fitted inhibition curve with a large enough effect; inconclusive means small, poorly fitted or top-dose-only effect, or another doubt; inactive means no such curve, though single readings can be large or run the other way
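Plates of compound plus infected erythrocytes (2% hematocrit, 0.05% parasitemia final) incubate 96 hours, 37 C, 5% CO2. Detection reagent added; reduced luminescence from the parasites' luciferase reporter flags inhibition.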
RE007 growth inh = less growth of the S. pombe RE007 Vpr strain; S. pombe RE007 Vpr strain, BacTiter-Glo ATP luminescence, 24 h; Potency, µM (titrated, usually from 92.2 µM), actives largely listed as inhibitors; actives 0.21% (n = 360,000); AID 651644; active means well fitted falling curve with a large enough effect; inconclusive means small, poorly fitted or top-dose-only effect; inactive means no such curve, though single readings can be large or run the other way; further: nearly all actives have a fitted effect of over 50% in size
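Fission yeast RE007 carrying one integrated HIV-1 vpr copy, seeded at OD 0.01 in PMG+AL medium with 23 nL pinned compound. Grown 24 h at 30 degrees; viability read by BacTiter-Glo luminescence after 5 min.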
Pf growth 48h = P. falciparum growth inhibition at 48 hours (one generation) | P. falciparum luciferase growth in erythrocytes, 48 h | Potency, µM (top dose mostly 28.7 µM), actives largely listed as inhibitors | actives 5.9% (n = 310,000); active means well fitted inhibition curve with a large enough effect; inconclusive means small, poorly fitted or top-dose-only effect, or another doubt; inactive means no such curve, though single readings can be large or run the other way
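Here the parasites carry a stable luciferase gene and grow inside erythrocytes in Albumax-based RPMI medium with compound for one erythrocytic cycle. Activity is scored as loss of luminescent signal.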
Hits are given with their value; - = inactive; ? = inconclusive; . = no result shown; [ ] = another dose, or the depositor's remark. Only some compounds are listed: those with a hit (about 9.5% of all), similar ones and a draw of the others. Unless noted, the call rests on the fitted dose curve.

SMILES | SARS PLpro yeast | NS1 inh | Pf growth 96h | RE007 growth inh | Pf growth 48h
Cc1cc(=O)n2c3ccccc3n(CC(O)CN3CCCC3)c2c1C#N (stereo not drawn) | - | - | ? | - | ?
N=c1oc2ccc3ccccc3c2cc1-c1nnc2n1CCCCC2 | - | - | 9.28µM | - | -
CC(=O)N[C@@H]1C(O[C@H]2O[C@H](C(=O)O)C(O)[C@H](O)[C@H]2O)[C@H](O)[C@@H](CO)O[C@H]1O[C@@H]1C(C(=O)O)O[C@@H](O[C@H]2[C@H](O)[C@@H](CO)OC(O)[C@@H]2NC(C)=O)[C@H](O)[C@H]1O (stereo partly drawn) | . | . | 1.7µM | . | -
C(=N\Nc1nc2ccccc2s1)/c1ccccn1 | - | - | - | 14µM | -
Cc1cc(/C=C2/SC(=S)N(c3ccc([N+](=O)[O-])cc3)C2=O)c(C)n1-c1cccnc1 | - | ? | - | - | 13µM
Cc1ccc(-n2nc3c(N4CCC(C(=O)N5CCC(C(N)=O)CC5)CC4)nnc(C)c3c2C)cc1 | - | - | - | - | ?
COc1ccc(Oc2nc(-c3ccncc3)nc3ccccc23)cc1 | - | - | ? | - | ?
COc1ccc(/C=C(/NC(=O)c2ccc(Br)o2)C(=O)Nc2cccc(C(=O)O)c2)cc1 | . | . | . | - | .
O=C(CCC1CCCC1)N[C@@H](Cc1ccc(O)cc1)C(=O)O | - | - | - | - | -
Cc1ccc(C2(C)NC(=O)N(CC(=O)NCc3cccc(Cl)c3)C2=O)cc1 (stereo not drawn) | - | - | - | - | ?
CCC(C)n1c(SCC(=O)Nc2cc(C)on2)nc2ccccc2c1=O (stereo not drawn) | - | - | ? | - | ?
O=C(O)C1CC=CCC1C(=O)N1CCN(c2nc(-c3ccccc3Cl)c3cc(Br)ccc3n2)CC1 (stereo not drawn) | - | - | ? | - | 12µM
CCCSc1ccc([C@@H]2[C@@H]3C(=O)N(C)C(=O)[C@@H]3[C@]3(C(=O)OC)CCCN23)cc1OC | - | . | 8.3µM | - | 12µM
Cc1n[nH]c(C)c1S(=O)(=O)N1CCC(C(=O)Nc2cccc(F)c2)CC1 | - | - | ? | - | -
Cc1c(C)c2cc(Cl)c(OCC(=O)N3CCN(c4ccc(F)cc4)CC3)cc2oc1=O | - | - | - | - | -
CC1CCC(C(C)C)C(OC(=O)C[n+]2cc(-c3ccc(Cl)cc3)n3c2CCC3)C1 (stereo not drawn) | - | - | ? | - | ?
COc1cccc(C2Nc3ccc4ccccc4c3C3=C2C(=O)CC(C)(C)C3)c1OCC(=O)O (stereo not drawn) | - | - | ? | - | ?
COc1ccc(-c2nc3ncccc3o2)cc1NC(=O)c1ccco1 | - | - | ? | - | -
COC(=O)c1ccc(NC(=O)C[n+]2ccccc2)cc1 | - | - | 13.1µM | - | -
CC(C)(C)OC(=O)C[C@H]1C/C=C\C[C@H](CC(=O)NCCO)C(=O)N[C@@H](Cc2ccccc2)COC1=O | - | . | . | - | .
CCCCCCCNC(=O)C1(CC2CC(c3ccc(Cl)cc3)=NO2)CCN(C(=O)C2(C)CC2)CC1 (stereo not drawn) | - | - | ? | - | ?
COCCNC(=O)C(c1ccc(C)cc1)N(C(=O)CCC(=O)Nc1ccccn1)c1ccccc1C (stereo not drawn) | - | - | 8.28µM | - | -
Cc1cccc(NC(=O)CSCC(=O)Nc2ccc(N3CCOCC3)cc2N2CCOCC2)c1 | . | . | . | - | .
CC(=O)c1ccc(OCCCC(=O)Nc2ccc(S(=O)(=O)N3CCOCC3)cc2)cc1 | 11µM | . | ? | - | -
O=C(CCl)N=c1sccn1Cc1ccccc1Cl | - | - | 0.74µM | - | 0.26µM
SMILES | SARS PLpro yeast | NS1 inh | Pf growth 96h | RE007 growth inh | Pf growth 48h
Fc1ccc2[nH]c3c(N4CCN(C5CCCCC5)CC4)ncnc3c2c1 | - | - | - | . | 2.33µM
COC(=O)C(Cc1ccccc1)NC(=O)CC(C)CC(=O)Nc1ccc(C)cc1 (stereo not drawn) | - | - | ? | - | -
Cc1cc(OC(C)C(=O)NCCc2c[nH]c3ccccc23)c2c(C)cc(=O)oc2c1 (stereo not drawn) | - | - | 1.65µM | - | 1.47µM
O=C(NC(=S)Nc1cccnc1Cl)c1ccc(F)cc1 | - | - | - | - | -
Cc1cc(N2CCOCC2)nc2ccc(NC(=O)CCC(=O)N3CCN(c4cccc(C(F)(F)F)c4)CC3)cc12 | - | - | - | - | 4.65µM
O=C(NNC(=O)c1ccccc1OCc1ccc(F)cc1)c1ccccc1O | - | - | 8.3µM | - | ?
CC(=O)C1C(=O)c2c(cccc2[N+](=O)[O-])C1=Nc1ccccc1C (stereo not drawn) | - | - | 0.0037µM | . | .
COc1ccc(C(=O)NNC(=O)c2ccc(F)c(S(=O)(=O)N3CCOCC3)c2)cc1 | - | . | . | - | .
CCOCCn1c(=O)c2c(nc3n2CC(C)CN3Cc2ccccc2)n(C)c1=O (stereo not drawn) | - | - | ? | - | ?
CC(=O)NC(c1ccco1)c1cc(F)c2cccnc2c1O (stereo not drawn) | - | . | ? | . | 4.15µM
CN(Cc1nc2ccccc2c(=O)[nH]1)C(=O)C1CC(=O)N(c2cccc3ccccc23)C1 (stereo not drawn) | - | . | . | - | .
CCOc1cc(CNCC(C)C)cc(Cl)c1OCc1ccccc1 | - | - | 5.2µM | - | 13µM
Cc1nnc2sc(-c3ccc(N(C)C)cc3)nn2c1=O | - | - | 10µM | - | -
CC1CCN(S(=O)(=O)c2ccc3c(c2)C(=NO)c2cc(S(=O)(=O)N4CCC(C)CC4)ccc2-3)CC1 | - | - | 5.9µM | - | ?
O=S(=O)(c1ccc2c(c1)C(=NO)c1cc(S(=O)(=O)N3CCCCC3)ccc1-2)N1CCCCC1 | - | - | ? | - | 8.3µM
CC(C)(C)CC(=O)Nc1nnc(C(F)(F)F)s1 | - | - | - | - | -
CCOC(=O)c1nn(-c2ccc(F)cc2)c(=O)c(C#N)c1C | - | - | ? | - | -
O=C(COc1ccc(Br)cc1CO)Nc1ccc(S(=O)(=O)N2CCCCC2)cc1 | -[6.58 µM] | . | 6.6µM | - | 9.3µM
O=C(Oc1cccccc1=O)c1ccccc1 | - | - | 15µM | - | ?
Cc1cc(OCCCCNC(C)C)cc(C(C)C)c1 | - | - | 6.57µM | - | ?
Cc1ccc(N2C(=O)C3C4C=CC(CNC(=S)N5CCN(c6ccccc6)CC5)(O4)C3C2=O)cc1 (stereo not drawn) | - | . | ? | 5.6µM | -
CCC1OC(=O)C[C@H](O)C(C)[C@@H](O[C@@H]2OC(C)C(O)C(N(C)C)C2O)C(CCN2CC(C)CC(C)C2)CC(C)C(=O)/C=C/C(C)=C\[C@@H]1COC1OC(C)C(O)C(OC)C1OC (stereo partly drawn) | . | . | 3.8µM | . | ?
Cc1ccc(Cl)cc1NC(=S)N/N=C/c1cccc2ccccc12 | - | - | ? | - | 2.1µM
O=C(CCNC(=O)c1ccccc1Cl)NCCC1=CCCCC1 | - | . | - | - | ?
CCC1(CC)Cc2ccccc2C(C2=C(O)CC(C)(C)CC2=O)=N1 | - | - | ? | - | -
SMILES | SARS PLpro yeast | NS1 inh | Pf growth 96h | RE007 growth inh | Pf growth 48h
CCOC(=O)c1cc(C)n(Cc2ccc(OCC)c(OC)c2)c1C | - | - | . | - | 1.65µM
COc1ccc(N(CC(=O)Nc2cc(C)cc(C)c2)S(=O)(=O)c2ccccc2[N+](=O)[O-])c(OC)c1 | - | - | 8.3µM | - | ?
CC(Sc1ccc(S(=O)(=O)N2CCN(C)CC2)cn1)C(=O)Nc1cccc(Cl)c1Cl (stereo not drawn) | . | . | . | - | .
CCCCOc1ccccc1C1NC(=O)NC(C)=C1C(=O)OCc1ccco1 (stereo not drawn) | - | - | ? | - | 9.3µM
COCC(C)N1CCC(Oc2ccc(C(=O)NCc3ccccn3)cc2)CC1 (stereo not drawn) | - | - | 12µM | - | -
Cc1ccc(Cl)cc1NC(=O)Nc1c(C)n(C)n(-c2ccccc2)c1=O | - | - | - | - | -
O=c1cc(-c2ccco2)oc2c1ccc1ccccc12 | - | - | - | - | .
CCCCn1cnc2c(oc3nc4c(cc32)CCCC4)c1=O | - | - | - | - | -
